Most compounds without a hit are left out; they make up all but 7.3% or so of the library.
NPC1 promoter act = NPC1 promoter activation; Huh7 NPC1 promoter luciferase reporter, 24 h; Potency, µM (highest dose often 9.22 µM), hits mostly activators; hit rate 2.4% among 320,000; AID 485313; further: nearly all actives have a fitted effect of over 60% in size
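In 1536-well qHTS, Huh7 cells harboring an NPC1 promoter–luciferase construct received compound for 24 h; activation was quantified by luminescence following luciferase reagent addition.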
FLuc modulator = firefly luciferase modulation, counter-screen for miR-21 project | P08659 | purified FLuc, Km substrates, luminescence inhibition | Potency, µM (top dose mostly 57.5 µM), most hits filed as inhibitors | hit rate 6.9% among 360,000 | AID 588342; further: nearly all actives have a fitted effect of over 55% in size
Target sequence (P08659 whole entry, looked up): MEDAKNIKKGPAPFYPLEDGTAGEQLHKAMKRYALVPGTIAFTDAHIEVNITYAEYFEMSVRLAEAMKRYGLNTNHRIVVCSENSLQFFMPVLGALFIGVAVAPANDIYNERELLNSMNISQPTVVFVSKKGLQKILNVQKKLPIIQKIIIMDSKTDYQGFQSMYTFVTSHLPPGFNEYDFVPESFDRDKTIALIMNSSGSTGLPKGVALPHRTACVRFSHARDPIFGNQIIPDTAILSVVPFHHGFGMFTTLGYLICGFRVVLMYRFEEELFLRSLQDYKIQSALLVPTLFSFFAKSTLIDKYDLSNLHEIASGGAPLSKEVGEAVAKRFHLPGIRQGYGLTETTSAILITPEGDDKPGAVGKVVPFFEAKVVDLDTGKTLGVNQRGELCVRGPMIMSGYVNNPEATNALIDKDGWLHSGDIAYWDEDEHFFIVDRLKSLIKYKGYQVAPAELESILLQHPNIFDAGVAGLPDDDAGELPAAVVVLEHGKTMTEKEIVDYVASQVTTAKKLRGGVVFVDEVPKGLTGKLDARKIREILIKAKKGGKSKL
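Biochemical qHTS of compounds, final roughly 60 µM downward over six points, against 10 nM purified firefly luciferase using Km concentrations of substrates (10 uM D-luciferin, 10 uM ATP) in Tris acetate pH 7.5 buffer; luminescence output.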
Rab9 promoter act = activators of Rab9 promoter | Huh7 Rab9 promoter-luciferase reporter, luminescence, 24 h | Potency, µM (series often up to 9.22 µM), hits mostly activators | hit rate 2.8% among 320,000 | AID 485297; further: nearly all actives have a fitted effect of over 60% in size
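Steps: seed 1500 Huh7 Rab9-luc cells per well, rest 2 h at 37 °C; add compound in DMSO; incubate 24 h; add luciferase reagent, 10 min ambient; read luminescence.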
KinaseGlo FLuc = counter-screen: inhibitors of Kinase-Glo firefly luciferase. Kinase-Glo luciferase, ATP luminescence, 8 min. Potency, µM (series often up to 38.3 µM), actives largely listed as inhibitors. hit rate 0.28% among 200,000. AID 1379; further: nearly all actives have a fitted effect of over 60% in size
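Kinase-Glo luciferase light output from ATP and luciferin was measured with 10 uM ATP, within the enzyme's linear range. Buffer: 50 mM imidazole pH 7.2, 50 mM KCl, 7 mM MgCl2, 0.01% Tween 20, 0.05% BSA; luminescence read after 8 min at ambient temperature.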
ELG1 genotoxic = genotoxicity induction in ELG1-luciferase HEK293T cells | hit rate 1.3% among 330,000 | HEK293T ELG1-luciferase reporter, luminescence, 16 h | Potency, µM (highest dose often 46 µM), hits mostly activators; further: nearly all actives have a fitted effect of over 60% in size
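Cells (2,000/well) expressing the ELG1-luciferase fusion are dosed by pin tool and kept 16 hr at 37 °C, 5% CO2. Signal comes from ONE-Glo luciferase reagent after 30 min at room temperature.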
SMN2 splice up = enhancers of SMN2 splice variant expression. HEK293 SMN2-luciferase splicing reporter, luminescence, 30-36 h. Potency, µM (highest dose often 46.1 µM), most hits filed as activators. hit rate 2.8% among 210,000. AID 1458; further: nearly all actives have a fitted effect of over 55% in size
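HEK293 cells carry an SMN2 minigene-luciferase reporter in which exon 7 inclusion puts luciferase in frame. Cells were seeded at 2000 cells/well, attached for 10-12 hours, then exposed to compounds for 30-36 hours at 37C before ONE-Glo luminescence.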
Large screens that a line does not name were inactive. The call rests on the fitted dose curve; in most records, active means well fitted curve in the direction sought with a large enough effect; inconclusive means small, poorly fitted or top-dose-only effect, or another doubt; inactive means no such curve, though single readings can be large; an effect the other way counts as inactive or inconclusive.

CCOC(=O)c1cc(S(=O)(=O)N2CCN(c3ccc(OC)cc3)CC2)[nH]n1	none (no result: NPC1 promoter act, Rab9 promoter act, KinaseGlo FLuc, ELG1 genotoxic, SMN2 splice up)
CCCSCCCNC(=O)C1CCN(c2nn3cc(-c4ccc(F)cc4)nc3s2)CC1	none (no result: NPC1 promoter act, Rab9 promoter act, KinaseGlo FLuc, ELG1 genotoxic, SMN2 splice up)
O=C1C(Cl)=C(Nc2ccc(O)cc2)C(=O)c2ccccc21	FLuc modulator inconclusive (no result: KinaseGlo FLuc, SMN2 splice up)
COc1ccc(-c2nc(SCC(=O)NC3CCCC3)c(-c3ccc(F)cc3)[nH]2)cc1OC	FLuc modulator inconclusive (no result: NPC1 promoter act, Rab9 promoter act, KinaseGlo FLuc, ELG1 genotoxic)
c1ccc(-c2nc3ccccc3nc2-c2ccccn2)nc1	none
Cc1cc(C)cc(NC(=O)Nc2cccc(S(N)(=O)=O)c2)c1	FLuc modulator 15µM (no result: KinaseGlo FLuc, SMN2 splice up)
CCOc1ccccc1C(=O)Nc1ccc2nc3n(c(=O)c2c1)CCCCC3	FLuc modulator 15µM (no result: KinaseGlo FLuc, SMN2 splice up)
Cc1cccc(Nc2nnc(SCC(=O)NCC3CCCO3)s2)c1 (stereo not drawn)	none (no result: NPC1 promoter act, FLuc modulator, Rab9 promoter act, KinaseGlo FLuc, SMN2 splice up)
CC(=O)Nc1ccc2c(c1)OCCO2	none
COc1cccc(-c2ccc(SCC(=O)NC3CCCCC3)nn2)c1	FLuc modulator 15µM (no result: KinaseGlo FLuc, SMN2 splice up)
S=C(N/N=C/c1cccs1)NC1CC2CCC1C2 (stereo not drawn)	FLuc modulator inconclusive, Rab9 promoter act inconclusive (no result: KinaseGlo FLuc, SMN2 splice up)
COc1ccc(CNC(=O)Cn2ncn3cccc3c2=O)cc1	NPC1 promoter act inconclusive, FLuc modulator 21.3µM, Rab9 promoter act 1.58µM, ELG1 genotoxic inconclusive, SMN2 splice up 11.2µM
c1ccc(Nc2cccc(Nc3ccccc3)c2)cc1	FLuc modulator 15.1µM, ELG1 genotoxic inconclusive
COc1cc(C(=O)OCc2cc(=O)n3ccsc3n2)cc(OC)c1OC	none (no result: NPC1 promoter act, Rab9 promoter act, KinaseGlo FLuc, ELG1 genotoxic, SMN2 splice up)
CC1=C(C(=O)NCCc2ccc(Cl)cc2)C2(CCCCC2)OC1=O	none (no result: NPC1 promoter act, Rab9 promoter act, KinaseGlo FLuc, ELG1 genotoxic, SMN2 splice up)
CC(=O)Nc1nonc1-c1nnc(SCC(=O)N(C)c2ccccc2)n1C	none (no result: NPC1 promoter act, Rab9 promoter act, KinaseGlo FLuc, ELG1 genotoxic, SMN2 splice up)
O=C(Nc1cc(C(F)(F)F)ccc1N1CCOCC1)c1cn2ccccc2n1	none
CCNS(=O)(=O)c1ccc(NC(=O)Nc2ccc3c(c2)OCO3)cc1	FLuc modulator inconclusive (no result: KinaseGlo FLuc, SMN2 splice up)
O=c1cc(-c2ccc(O)cc2)oc2ccccc12	NPC1 promoter act inconclusive, FLuc modulator 10.7µM, Rab9 promoter act inconclusive, ELG1 genotoxic inconclusive, SMN2 splice up inconclusive
O=C(CN1C(=O)S/C(=C\C=C\c2ccccc2)C1=O)Nc1ccc(C(=O)O)cc1	FLuc modulator 6.01µM (no result: KinaseGlo FLuc, SMN2 splice up)
Cc1[nH]nc(Nc2ccc(Br)cc2)c1[N+](=O)[O-]	NPC1 promoter act 2.82µM, FLuc modulator 9.53µM, Rab9 promoter act 3.16µM, ELG1 genotoxic inconclusive (no result: KinaseGlo FLuc, SMN2 splice up)
O=C(CSc1nnnn1C1CCCC1)Nc1cccc(NC(=O)c2ccco2)c1	FLuc modulator inconclusive
CCOc1ccc(NC(=O)c2cnn(-c3ccc(C)c(C)c3)c2C2CCN(C(=O)OC(C)(C)C)CC2)cc1	none (no result: NPC1 promoter act, Rab9 promoter act, KinaseGlo FLuc, ELG1 genotoxic)
COc1ccc(S(=O)(=O)Nc2cccc(-c3ccc(N4CCC(C)CC4)nn3)c2)cc1OC	FLuc modulator 0.43µM (no result: NPC1 promoter act, Rab9 promoter act, KinaseGlo FLuc, ELG1 genotoxic, SMN2 splice up)
CC(C)c1ccc(NC(=O)c2cc(S(=O)(=O)NCc3ccccc3Cl)ccc2F)cc1	none (no result: NPC1 promoter act, Rab9 promoter act, KinaseGlo FLuc, ELG1 genotoxic, SMN2 splice up)
CN1/C(=C/c2cc[n+](C)c3ccccc23)C=Cc2ccccc21	FLuc modulator 13.5µM, KinaseGlo FLuc inconclusive
Cc1cccc(NC(=O)Cn2c(=O)n(CCCCCC(=O)NCc3ccc4c(c3)OCO4)c(=O)c3sccc32)c1	none (no result: NPC1 promoter act, Rab9 promoter act, KinaseGlo FLuc, ELG1 genotoxic)
COc1cccc(C2=NN(S(C)(=O)=O)C(c3cn(-c4ccccc4)nc3-c3cccs3)C2)c1 (stereo not drawn)	FLuc modulator inconclusive (no result: NPC1 promoter act, Rab9 promoter act, KinaseGlo FLuc, ELG1 genotoxic)
Cc1ccc(N=Nc2c(C)[nH][nH]c2=O)c(C)c1	FLuc modulator 7.6µM, ELG1 genotoxic inconclusive
O=c1oc(-c2ccco2)nc2sc3c(c12)CCCC3	FLuc modulator 1.51µM, KinaseGlo FLuc inconclusive, SMN2 splice up 14.1µM
CCN(CC)c1ccc(NC(=O)c2cc3c(OC)cccc3[nH]2)cc1	FLuc modulator 7.6µM (no result: KinaseGlo FLuc, SMN2 splice up)
O=C(Cc1ccccc1)Nc1ccc(N2CCCCC2)cc1	NPC1 promoter act 1.8µM, FLuc modulator 6µM, Rab9 promoter act inconclusive, ELG1 genotoxic 3.3µM, SMN2 splice up 11µM
O=C(COc1ccc(Br)cc1Br)NC(=S)Nc1cccc(CO)c1	NPC1 promoter act 0.355µM, FLuc modulator 3.79µM, Rab9 promoter act 0.447µM, ELG1 genotoxic 7.31µM, SMN2 splice up 17.8µM
CCc1cccc(C)c1NC(=O)c1cc(S(=O)(=O)N2CCCCCC2)cn1C	none (no result: NPC1 promoter act, Rab9 promoter act, KinaseGlo FLuc, ELG1 genotoxic, SMN2 splice up)
